Test results from PubChem BioAssay AID1159580 (chemical genetic matrix, 2015).
Where “and” joins values, the source holds several entries; their conditions need not be identical. Identical values can stand only once. The whole screen tested about 5,500 compounds, of which about 2,000 (36%) were called active. About 18% were inconclusive and are not listed. Cut-off read from the data, not from the text of the source: active = normalized growth mostly below about 0.91 (no sharp cut-off); inconclusive = no clear call, values can overlap the other calls; inactive = mostly above about 0.92. Some of the results follow.

Experiment: chemical genetic growth profiling, strain panel (AID 1159580);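 note: tested at 20 µM; growth read once vehicle control cultures reached saturation at 30 °C; 1 = growth at the plate median or of vehicle wells; lower values mean less growth of the strain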
Conditions: S. cerevisiae deletion strains, growth OD

Measured: normalized growth

O=S(=O)(O)CCS
inactive: locus YAL013W, strain DEP1, stronger effect = lower value 1.01 | locus YAL021C, strain ccr4, stronger effect = lower value 0.983 | locus YAL026C, strain drs2, stronger effect = lower value 1 | locus YAL030W, strain snc1, stronger effect = lower value 0.993 | locus YBL061C, strain skt5, stronger effect = lower value 0.966 | locus YBR009C, strain hhf1, stronger effect = lower value 1.01 | locus YBR021W, strain FUR4, stronger effect = lower value 1.01 | locus YBR023C, strain chs3, stronger effect = lower value 0.989 | locus YBR171W, strain sec66, stronger effect = lower value 0.976 | locus YBR229C, strain ROT2, stronger effect = lower value 1.01 | locus YBR231C, strain swc5, stronger effect = lower value 1.01 | locus YBR279W, strain paf1, stronger effect = lower value 0.986 | locus YCL016C, strain dcc1, stronger effect = lower value 0.976 | locus YCL029C, strain bik1, stronger effect = lower value 0.993 | locus YCL069W, strain vba3, stronger effect = lower value 0.979 | locus YCR088W, strain abp1, stronger effect = lower value 0.985 | locus YDL005C, strain med2, stronger effect = lower value 0.949 | locus YDL035C, strain GPR1, stronger effect = lower value 1.02 | locus YDL040C, strain nat1, stronger effect = lower value 0.999 | locus YDL074C, strain BRE1, stronger effect = lower value 1.05 | locus YDL101C, strain DUN1, stronger effect = lower value 1.02 | locus YDL134C, strain PPH21, stronger effect = lower value 1.01 | locus YDL185W, strain tfp1, stronger effect = lower value 0.985 | locus YDL192W, strain arf1, stronger effect = lower value 0.99 | locus YDR001C, strain nth1, stronger effect = lower value 0.99 | locus YDR069C, strain doa4, stronger effect = lower value 0.992 | locus YDR101C, strain arx1, stronger effect = lower value 1.02 | locus YDR137W, strain rgp1, stronger effect = lower value 0.984 | locus YDR150W, strain NUM1, stronger effect = lower value 1.01 | locus YDR159W, strain sac3, stronger effect = lower value 0.977 | locus YDR162C, strain NBP2, stronger effect = lower value 1.01 | locus YDR195W, strain ref2 0.988 | locus YDR297W, strain sur2, stronger effect = lower value 0.989 | locus YDR318W, strain mcm21, stronger effect = lower value 0.991 | locus YDR334W, strain swr1, stronger effect = lower value 0.982 | locus YDR335W, strain msn5, stronger effect = lower value 0.981 | locus YDR388W, stronger effect = lower value 0.978 | locus YDR392W, strain spt3, stronger effect = lower value 0.928 | locus YDR502C, strain sam2, stronger effect = lower value 0.995 | locus YEL003W, strain gim4, stronger effect = lower value 0.998 | locus YEL037C, strain rad23, stronger effect = lower value 0.985 | locus YEL061C, strain CIN8 (second series), stronger effect = lower value 1.01 | locus YEL061C, strain CIN8, stronger effect = lower value 1.01 | locus YER015W, strain faa2, stronger effect = lower value 0.998 | locus YER016W, strain bim1, stronger effect = lower value 0.945 | locus YER110C, stronger effect = lower value 0.987 | locus YER111C, strain swi4, stronger effect = lower value 0.981 | locus YER155C, strain BEM2 (second series), stronger effect = lower value 1 | locus YER155C, strain BEM2, stronger effect = lower value 1.01 | locus YER167W, strain BCK2, stronger effect = lower value 0.996 | locus YFR010W, strain ubp6, stronger effect = lower value 1.01 | locus YGL078C, strain dbp3, stronger effect = lower value 0.976 | locus YGL086W, strain mad1, stronger effect = lower value 0.997 | locus YGL167C, strain pmr1, stronger effect = lower value 0.985 | locus YGL173C, strain kem1, stronger effect = lower value 0.998 | locus YGL227W, strain vid30, stronger effect = lower value 0.979 | locus YGL240W, strain doc1, stronger effect = lower value 1.01 | locus YGL248W, strain PDE1, stronger effect = lower value 1.03 | locus YGL253W, strain hxk2, stronger effect = lower value 0.986 | locus YGR135W, strain pre9, stronger effect = lower value 0.997 | locus YGR252W, strain gcn5, stronger effect = lower value 0.936 | locus YHR013C, strain ard1, stronger effect = lower value 0.927 | locus YHR027C, strain rpn1, stronger effect = lower value 1.01 | locus YHR030C, strain SLT2, stronger effect = lower value 1.01 and 0.989 | locus YHR079C, strain IRE1 (second series), stronger effect = lower value 0.989 | locus YHR079C, strain IRE1, stronger effect = lower value 0.991 | locus YHR094C, strain hxt1, stronger effect = lower value 0.991 | locus YHR129C, strain ARP1, stronger effect = lower value 1.01 | locus YHR142W, strain chs7, stronger effect = lower value 0.968 | locus YHR200W, strain rpn10, stronger effect = lower value 0.999 | locus YIL066C, strain RNR3, stronger effect = lower value 1.02 | locus YIL073C, strain SPO22, stronger effect = lower value 0.965 | locus YIL125W, strain kgd1, stronger effect = lower value 0.981 | locus YIR030C, strain dcg1, stronger effect = lower value 0.999 | locus YJL092W, strain hpr5, stronger effect = lower value 0.997 | locus YJL095W, strain BCK1 (second series), stronger effect = lower value 0.971 | locus YJL095W, strain BCK1, stronger effect = lower value 1.03 and 0.974 | locus YJL115W, strain asf1, stronger effect = lower value 0.983 | locus YJL129C, strain trk1, stronger effect = lower value 0.946 | locus YJL134W, strain LCB3, stronger effect = lower value 1.01 | locus YJL154C, strain vps35, stronger effect = lower value 0.97 | locus YJL164C, strain tpk1, stronger effect = lower value 0.991 | locus YJL166W, strain qcr8, stronger effect = lower value 1 | locus YJL168C, strain set2, stronger effect = lower value 0.992 | locus YJL187C, strain SWE1 (second series), stronger effect = lower value 1.03 | locus YJL187C, strain SWE1, stronger effect = lower value 0.986 | locus YJR043C, strain POL32, stronger effect = lower value 1.01 | locus YJR066W, strain TOR1, stronger effect = lower value 0.961
